AMA1 RON2 block = inhibitors of Plasmodium falciparum AMA1-RON2 interaction | AlphaScreen AMA1-biotinylated RON2 peptide binding | Potency, µM (titrated, usually from 58.2 µM), without a hit: top-dose activity change, negative = inhibition, most hits filed as inhibitors | actives 0.2% (n = 360,000);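 note: potency is the fitted concentration of half-maximal effect; 0% = vehicle wells and -100% = peptide control; nearly all actives have a fitted effect of over 45% in size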
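AMA1 (3D7) with his tag at 25 nM final met compounds first, then biotinylated RON2 peptide at 25 nM; detection used donor plus acceptor beads, 10 µg/mL apiece, read by AlphaScreen after 30 min at room temperature.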
SARS PLpro yeast = inhibitors of SARS-CoV papain-like protease in yeast; Potency, µM (top dose mostly 32.9 µM), for inactives: top-dose activity, positive = growth rescue, most hits filed as activators; actives 0.19% (n = 330,000); S. cerevisiae expressing SARS-CoV PLpro, growth rescue; calls by dose curve; note: potency is the fitted concentration of half-maximal effect; 0% is about no effect; nearly all actives have a fitted effect of over 55% in size
AmpC inh detg = blocks E. coli AmpC beta-lactamase in detergent assay. Potency, µM (doses to about 114 µM), inactives show at the highest dose activity change, negative = inhibition, hits mostly inhibitors. AmpC hydrolysis of nitrocefin, absorbance 480 nm, 0.01% Triton. P00811. actives 0.041% (n = 370,000). AID 485294;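 note: potency is the fitted concentration of half-maximal effect; 0% = no-compound wells and -100% = no-enzyme wells; nearly all actives have a fitted effect of over 25% in size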
Target sequence (P00811 whole entry, looked up): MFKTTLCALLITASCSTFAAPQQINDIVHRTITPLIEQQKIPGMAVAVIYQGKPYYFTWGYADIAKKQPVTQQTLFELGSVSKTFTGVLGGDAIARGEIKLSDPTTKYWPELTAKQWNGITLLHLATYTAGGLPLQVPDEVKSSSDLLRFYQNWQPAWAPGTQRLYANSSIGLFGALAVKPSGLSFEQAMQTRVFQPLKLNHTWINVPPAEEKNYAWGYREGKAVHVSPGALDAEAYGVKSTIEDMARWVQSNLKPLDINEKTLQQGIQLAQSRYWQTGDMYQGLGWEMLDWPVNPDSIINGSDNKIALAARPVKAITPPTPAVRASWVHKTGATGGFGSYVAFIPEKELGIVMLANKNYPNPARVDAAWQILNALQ
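AmpC (5.3 nM in the dispensed reagent) in 20 mM phosphate pH 7.0 with 0.01% (detergent screen) or 0.0001% Triton X-100 was preincubated with compounds for 15 min at room temperature. Nitrocefin was then added from an 800 uM solution, and hydrolysis was followed at 480 nm.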
AmpC no deterg = inhibitors of E. coli AmpC beta-lactamase without detergent | actives 0.52% (n = 330,000) | AID 485341 | AmpC nitrocefin hydrolysis, absorbance 480 nm, 0.0001% Triton | Potency, µM (highest dose often 57.1 µM), without a hit: at the highest dose activity change, negative = inhibition, usual class: inhibitors | P00811;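 note: potency is the fitted concentration of half-maximal effect; plate controls were no compound for no effect and no enzyme for full effect; nearly all actives have a fitted effect of over 20% in size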
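AmpC (5.3 nM in the dispensed reagent) in 20 mM phosphate pH 7.0 with 0.01% (detergent screen) or 0.0001% Triton X-100 was preincubated with compounds for 15 min at room temperature. Nitrocefin was then added from an 800 uM solution, and hydrolysis was followed at 480 nm.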
Shiga toxin inh = Shiga toxin inhibition; actives 9.2% (n = 290,000); Vero cells, Shiga toxin protein synthesis inhibition reporter; inhibition, % at 38.7 µM; in the data active = inhibition mostly above about 28%, no sharp cut-off; inactive = mostly below about 43%; note: 0% is about no effect
Cycloheximide cs = counter-screen hit for Shiga toxin inhibitors, cycloheximide. actives 12% (n = 300,000). AID 2314. max response, %. cell reporter, cycloheximide protein synthesis inhibition counterscreen; in the data active = max response mostly above about 13%, no sharp cut-off; inactive = mostly below about 14%; note: read at 38.3 µM for the half of the compounds with a filed dose; 0% is about no effect
Active calls of the source: *; ? = inconclusive; . = not tested or not shown. Only a selection was taken, and hits are over-represented in it overall. Unless noted, calls come from the whole dose curve; as a rule, active = well fitted curve in the direction sought with a large enough effect; inconclusive = small, poorly fitted or top-dose-only effect, or another doubt; inactive = no such curve, though single readings can be large; an effect the other way counts as inactive or inconclusive.

SMILES	AMA1 RON2 block	SARS PLpro yeast	AmpC inh detg	AmpC no deterg	Shiga toxin inh	Cycloheximide cs
CCc1ccc(Nc2nnc(SCC(=O)NCCN3C(=O)CSC3=O)s2)cc1	9%	-10%	-6%	19%	53*	40*
Cc1occc1C(=O)NNC(=S)Nc1ccccc1C(F)(F)F	4%	6%	-1%	-7%	56*	26*
C/C(=N\N1CCN(c2ccccc2)CC1)c1cccs1	-28%	-3%	6%	-9%	39	8
Cc1cc(C)c2c(=O)n(CC(=O)Nc3cccc(F)c3)sc2n1	-6%	-5%	79µM*	?	10	-3
COc1ccc(N2CCN(C(=O)c3cccnc3SCc3cccc(Br)c3)CC2)cc1	32µM*	-1%	4%	113%	-9	-1
COc1ccccc1NC(=O)C(=O)N/N=C(\C)CC(=O)Nc1ccccn1	70%	0%	-8%	-33%	23	11
CCc1ccc(CC(=S)N2CCOCC2)cc1	3%	-3%	3%	-7%	62*	26*
COc1ccc2c(c1OC)C(=O)OC2Nc1nc(-c2ccc(-c3ccccc3)cc2)cs1 (stereo not given)	-8%	-85%	-5%	-48%	121*	80*
Cc1cc(C)nc(Oc2ccc(Br)cc2Br)n1	-1%	0%	-4%	-1%	77*	25*
Cc1ccc2nc(-c3ccc(NC(=S)NCCC(C)C)cc3)sc2c1	-4%	.	.	.	.	.
CCCCCCn1c(=O)c(F)cn(Cc2ccc(OC)c([N+](=O)[O-])c2)c1=O	-9%	-4%	2%	0.14µM*	17	-2
Clc1ccccc1-c1nc(/C=N/N2CCOCC2)c2ccccn12	12%	3%	-11%	11%	27	7
CC[C@@]1(C(=O)OC)N[C@H](CN(C)C(=O)c2ccc(C)cc2)[C@@H]2C(=O)N(Cc3ccccc3)C(=O)[C@@H]21	7%	5%	.	80%	.	.
CCCCOc1ccc(C(=O)Nc2ccc(OCC(=O)N3CCOCC3)cc2)cc1	3%	-2%	?	129%	51*	26*
CCCCS/C(N)=N/N=C/c1cc(C)ccc1O	140%	-5%	-9%	-29%	82*	44*
CCCn1c(SCC(=O)Nc2nnc(-c3ccccc3)s2)nnc1-c1ccccn1	8%	-2%	3%	5%	20	4
C#CCSc1nnc(-c2ccc([N+](=O)[O-])cc2)o1	-5%	-1%	?	-19%	58*	23*

Screening results (PubChem BioAssay)
